About 83,000 compounds went through this panel and 20% of them were active in at least one assay; those are over-represented in the sample as a whole.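 Single-concentration screen, 48 h exposure, 96-well plates. Endpoint: percent growth. Below 10 = active.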 A number with no mark means an inactive call. Calls of active or inactive are those of the source.

Our source for the growth values is PubChem BioAssay (NCI).

Holding throughout (test): NCI-60 one-dose screen, 48 h (100 = growth as untreated, 0 = no growth, -100 = all killed)
One experiment deals with SK-MEL-2 melanoma. The conditions noted are these: 10 µM unless noted.
The next experiment has as its system EKVX NSCLC. The following applies: 10 µM unless noted.
The test system of a further experiment is SN12C renal. The conditions noted are these: 10 µM unless noted.
A further experiment relates to UO-31 renal. The following applies: 10 µM unless noted.
Another experiment deals with TK-10 renal. The following applies: 10 µM unless noted.
The subject of another experiment is ACHN renal. The conditions noted are these: 10 µM unless noted.
A further experiment deals with CAKI-1 renal. The conditions noted are these: 10 µM unless noted.
The test system of the next experiment is A498 renal. The following applies: 10 µM unless noted.
The next experiment relates to CCRF-CEM leukemia. The conditions noted are these: 10 µM unless noted.
Another experiment relates to MOLT-4 leukemia. The conditions noted are these: 10 µM unless noted.
A further experiment concerns SR leukemia. The following applies: 10 µM unless noted.
A further experiment relates to RPMI-8226 leukemia. The following applies: 10 µM unless noted.
Another experiment concerns OVCAR-8 ovarian. The following applies: 10 µM unless noted.
Another experiment relates to OVCAR-5 ovarian. The conditions noted are these: 10 µM unless noted.
Another experiment concerns OVCAR-4 ovarian. The following applies: 10 µM.
For a further experiment, the system named is SK-OV-3 ovarian. The conditions noted are these: 10 µM unless noted.
The subject of the next experiment is IGROV1 ovarian. The conditions noted are these: 10 µM unless noted.
Another experiment concerns OVCAR-3 ovarian. The following applies: 10 µM unless noted.
A further experiment concerns HS 578T breast. The following applies: 10 µM unless noted.
The next experiment deals with NCI/ADR-RES ovarian. The conditions noted are these: 10 µM unless noted.

For the compound `Nc1ccc2c(c1)Cc1cc(NC(=O)C(F)(F)F)ccc1-2`, the growth in the experiment with SK-MEL-2 melanoma is 98.6%; with EKVX NSCLC, 79.9%; in the experiment on SN12C renal it was 97.6%; with UO-31 renal it was 75.7%; in the experiment with TK-10 renal, 106%; with ACHN renal, 104%. Moreover, the growth in the experiment on CAKI-1 renal was 96.3%; in the experiment on A498 renal, 84.6%; in the experiment with CCRF-CEM leukemia, 86.3%; with MOLT-4 leukemia it was 109%; in the experiment with SR leukemia, 101%; in the experiment with RPMI-8226 leukemia it was 88.3%. In addition, the growth in the experiment with OVCAR-8 ovarian was 102%; with OVCAR-5 ovarian, 114%; in the experiment on OVCAR-4 ovarian, 109%; with SK-OV-3 ovarian it was 89.8%; in the experiment with IGROV1 ovarian it was 114%; with OVCAR-3 ovarian it was 99.5%. Besides, the values for the growth in the experiment on HS 578T breast and with NCI/ADR-RES ovarian were 119% and 104%, respectively.
Consider `N#Cc1c(N2CCOCC2)nc(=S)[nH]c1-c1ccco1`, for which the growth is 37.1% in the experiment on SK-MEL-2 melanoma; 48.8% with EKVX NSCLC; 77.6% in the experiment on SN12C renal; 66% in the experiment with UO-31 renal; 47.1% with TK-10 renal; 64.2% with ACHN renal. Besides, the growth was 58.2% with CAKI-1 renal; -1.37% (active) with A498 renal; 49.6% in the experiment with CCRF-CEM leukemia; 64.5% in the experiment on MOLT-4 leukemia; 17.8% in the experiment with SR leukemia; 43% in the experiment on RPMI-8226 leukemia. In addition, the growth was 80.3% in the experiment with OVCAR-8 ovarian; 69% with OVCAR-5 ovarian; 66.2% in the experiment on OVCAR-4 ovarian; 55% in the experiment on SK-OV-3 ovarian; 20.7% with IGROV1 ovarian; 64.7% with OVCAR-3 ovarian. Moreover, the growth with NCI/ADR-RES ovarian was 40.2%.
Take `COc1ccc(/C=C/C(=C/c2c(O)[nH]c3cc(Br)ccc23)N=O)cc1`: the growth with SK-MEL-2 melanoma is 140%; in the experiment with EKVX NSCLC, 108%; with SN12C renal, 102%; in the experiment on UO-31 renal it was 88.5%; in the experiment on TK-10 renal, 148%; with ACHN renal it was 110%. In addition, the growth is 93.1% in the experiment with CAKI-1 renal; 93.6% with A498 renal; 104% with CCRF-CEM leukemia; 104% in the experiment on MOLT-4 leukemia; 70.2% in the experiment with SR leukemia; 123% with RPMI-8226 leukemia. Besides, the growth was 104% in the experiment with OVCAR-8 ovarian; 110% with OVCAR-5 ovarian; 101% with OVCAR-4 ovarian; 114% in the experiment on SK-OV-3 ovarian; 103% in the experiment on IGROV1 ovarian; 114% with OVCAR-3 ovarian. Moreover, the growth in the experiment with NCI/ADR-RES ovarian was 111%.
For the compound `CCCCC1COc2cccc3c2N1C=C/C3=C\C(=O)n1ccc2ccccc21` (stereo unspecified), the growth in the experiment on SK-MEL-2 melanoma is 70.7%; with EKVX NSCLC, 82.9%; with SN12C renal, 94.7%; in the experiment with UO-31 renal, 57.5%; in the experiment on TK-10 renal, 118%; with ACHN renal, 88.5%. In addition, the growth in the experiment with CAKI-1 renal was 41%; with A498 renal it was 70.1%; in the experiment on CCRF-CEM leukemia, 67%; in the experiment on MOLT-4 leukemia, 40.9%; with SR leukemia it was 16.5%; in the experiment on RPMI-8226 leukemia it was 65.7%. In addition, the growth is 91.8% in the experiment with OVCAR-8 ovarian; 94.5% in the experiment with OVCAR-5 ovarian; 65.2% in the experiment on OVCAR-4 ovarian; 77.1% in the experiment with SK-OV-3 ovarian; 70.2% with IGROV1 ovarian; 68.4% in the experiment with OVCAR-3 ovarian. Besides, in the experiment on NCI/ADR-RES ovarian, the growth is 67.2%.
With `CCOC(=O)c1sc2nc(-c3cc(OC)c(OC)c(OC)c3)nc(N3CCOCC3)c2c1C`, the growth in the experiment on SK-MEL-2 melanoma was 28.1%; in the experiment on EKVX NSCLC, 39.5%; in the experiment on SN12C renal, 36%; in the experiment on UO-31 renal, 22.4%; in the experiment with TK-10 renal, 48.3%; in the experiment with ACHN renal, 33.6%. In addition, the growth in the experiment on CAKI-1 renal is 31.6%; in the experiment on A498 renal, -0.941% (active); with CCRF-CEM leukemia it was 17.1%; with MOLT-4 leukemia, 17.1%; with SR leukemia, 41.8%; in the experiment on RPMI-8226 leukemia, 9.94% (active). The growth was 44.1% in the experiment on OVCAR-8 ovarian; 74% in the experiment with OVCAR-5 ovarian; 19.7% in the experiment on OVCAR-4 ovarian; 56.1% in the experiment with SK-OV-3 ovarian; 50.5% with IGROV1 ovarian; 15.5% with OVCAR-3 ovarian. In addition, the growth in the experiment with NCI/ADR-RES ovarian is 53.9%.
Take `COc1ccc(NC(=O)Nc2ccc(-c3cccnc3)cc2N2CCC(CO)CC2)cc1`: the growth with SK-MEL-2 melanoma is 73.6%; in the experiment on EKVX NSCLC, 60%; with SN12C renal, 70.9%; in the experiment with UO-31 renal, 97.8%; with TK-10 renal, 47.1%; in the experiment on ACHN renal, 97.3%. Moreover, the growth with CAKI-1 renal was 64.1%; in the experiment with A498 renal it was 9.13% (active); in the experiment with CCRF-CEM leukemia, 95.4%; with MOLT-4 leukemia it was 93.2%; in the experiment on SR leukemia, 95.2%; in the experiment with RPMI-8226 leukemia, 54.4%. The growth in the experiment on OVCAR-8 ovarian is 79.1%; with OVCAR-5 ovarian, 49.6%; in the experiment on OVCAR-4 ovarian, 73.8%; in the experiment on SK-OV-3 ovarian, 71.7%; in the experiment with IGROV1 ovarian it was 110%; with OVCAR-3 ovarian it was 40.2%. Moreover, the growth was 62.6% in the experiment on HS 578T breast and 64.4% in the experiment with NCI/ADR-RES ovarian.
`CCN(CCO)CCC(=O)c1ccc([N+](=O)[O-])cc1`: the growth with SK-MEL-2 melanoma is 107%; in the experiment on EKVX NSCLC, 103%; in the experiment on SN12C renal, 107%; with UO-31 renal it was 75%; in the experiment with TK-10 renal, 99.8%; with ACHN renal, 110%. Also, the growth was 102% in the experiment on CAKI-1 renal; 87% with A498 renal; 124% in the experiment on CCRF-CEM leukemia; 114% in the experiment on MOLT-4 leukemia; 107% in the experiment with SR leukemia; 104% in the experiment with RPMI-8226 leukemia. Besides, the growth in the experiment with OVCAR-8 ovarian is 101%; in the experiment with OVCAR-5 ovarian, 116%; in the experiment on OVCAR-4 ovarian, 103%; in the experiment with SK-OV-3 ovarian, 107%; in the experiment on IGROV1 ovarian, 108%; in the experiment on OVCAR-3 ovarian it was 104%. Further, the growth in the experiment on HS 578T breast was 101%; with NCI/ADR-RES ovarian, 102%.
For the compound `COC(=O)[C@@H](NC(=O)NC(=O)NC(=O)CI)C(C)C`, the growth in the experiment on SK-MEL-2 melanoma was 87.4%; with EKVX NSCLC it was 95.7%; in the experiment with SN12C renal, 90.1%; in the experiment with UO-31 renal, -15.4% (active); in the experiment with TK-10 renal it was 89.8%; with ACHN renal, 79.8%. For the same compound, the growth was -61.6% (active) in the experiment on CAKI-1 renal; 87.9% in the experiment on A498 renal; -32.9% (active) with CCRF-CEM leukemia; 10.6% with MOLT-4 leukemia; -46.6% (active) with SR leukemia; 74.5% with RPMI-8226 leukemia. Besides, the growth in the experiment with OVCAR-8 ovarian is 90.9%; with OVCAR-5 ovarian, 90.9%; in the experiment on OVCAR-4 ovarian it was 72.7%; in the experiment on SK-OV-3 ovarian it was 80.9%; in the experiment on IGROV1 ovarian it was 101%; with OVCAR-3 ovarian, 7.92% (active). For the same compound, the growth in the experiment on HS 578T breast was 86.8%; with NCI/ADR-RES ovarian it was 101%.
